Only some compounds are listed: those with a hit (about 6% of all), similar ones and a draw of the others.
Chronic BCR inh – inhibitors of chronic active B-cell receptor signaling | ABC-DLBCL IkBa-CBG/CBR reporter, luminescence ratio, 4 h | Potency, µM (doses to about 46.1 µM), without a hit: at the top dose activity change, negative = inhibition, most hits filed as inhibitors | actives 0.05% (n = 340,000) | AID 493014; active = well fitted inhibition curve with a large enough effect in the signal ratio, with a control signal flat, not every such curve was filed as active; inconclusive = small, poorly fitted or top-dose-only effect, or effect the other way, or a change in a side signal; the % refers to the signal ratio;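 note: potency is the fitted concentration of half-maximal effect; plate controls were basal doxycycline-induced cells for no effect and cells given 10 µM MG132 for full effect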
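Compounds up to 46 uM were incubated four hours with TMD8 cells whose green CBG68 luciferase is fused to IkappaBalpha; red CBR luminescence normalised the signal, and concentration-effect curves were fitted to fusion, red and ratio data.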
D1 potentiator – enhances dopamine response at the human D1 receptor; HEK293 TREx D1 cells, calcium flux, dopamine EC20 potentiation; potentiation, % at 10 µM; actives 0.036% (n = 360,000); AID 504651; in the data active = potentiation above about 30%; note: 0% is about no effect
Target sequence (P21728 whole entry, looked up): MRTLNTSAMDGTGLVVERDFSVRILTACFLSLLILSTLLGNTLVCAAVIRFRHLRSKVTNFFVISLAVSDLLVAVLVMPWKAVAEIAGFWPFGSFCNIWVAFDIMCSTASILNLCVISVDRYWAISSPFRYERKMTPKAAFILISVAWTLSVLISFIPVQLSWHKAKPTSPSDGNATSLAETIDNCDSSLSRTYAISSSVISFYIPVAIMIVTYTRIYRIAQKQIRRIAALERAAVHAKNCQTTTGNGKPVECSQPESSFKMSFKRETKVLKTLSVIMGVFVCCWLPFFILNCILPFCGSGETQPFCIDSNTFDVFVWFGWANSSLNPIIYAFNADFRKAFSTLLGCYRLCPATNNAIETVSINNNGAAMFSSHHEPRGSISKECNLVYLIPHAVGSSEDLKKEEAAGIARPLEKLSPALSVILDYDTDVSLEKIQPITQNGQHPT
D1 agonist – agonists of human D1 dopamine receptor; P21728; HEK293 T-REx D1 cells, calcium flux, agonist mode; activation, % at 2 µM; actives 1% (n = 360,000); AID 504660; in the data active = activation above about 30%; note: 0% is about no effect
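Inducible HEK293 T-REx D1 cells, force-coupled to calcium signalling, were plated at 4000 cells/well with tetracycline and held overnight at 30 C. After no-wash calcium dye loading, compound-evoked calcium rise over 180 s flagged agonists.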
D3 ag – activates the human D3 dopamine receptor | P35462 | D3R DiscoveRx beta-arrestin cells, luminescence, 90 min | max activation, % | actives 0.58% (n = 410,000); in the data active = max activation above about 30%; note: 0% is about no effect
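Agonist-mode cell screen: cells plated at 1500/well and incubated overnight at 37 °C, then exposed to library compounds for 90 min at 37 °C. Detection reagent was added for 30–60 min at room temperature, and luminescence was read.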
D3 antag – D3 dopamine receptor (human) antagonism; P35462; D3R cells, DiscoveRx beta-arrestin luminescence, antagonist mode; stronger effect = lower value; max response, negative = inhibition, %; actives 2.5% (n = 360,000); AID 652054; in the data active = max response below about -50%; inconclusive = no clear call, values can overlap the other calls; note: % is set by controls: 0 for no effect and ±100 for the full control effect
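Cells plated overnight at 1500 cells/well, then exposed to library compounds with dopamine controls for 90 minutes at 37 degrees C. DiscoveRx reagent added for 30–60 minutes at room temperature; luminescence read, quantitative HTS format.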
D1 antag – antagonists of human D1 dopamine receptor; P21728; HEK293 TREx D1 cells, calcium flux, dopamine EC80; stronger effect = lower value; activity change, negative = inhibition, % at 10 µM; actives 3.2% (n = 360,000); AID 504652; in the data active = activity change below about -30%; note: % is set by controls: 0 for no effect and ±100 for the full control effect
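After overnight tetracycline induction at 30 C, force-coupled D1 HEK293 cells took up a no-wash calcium dye at room temperature. Compounds were added and monitored 180 s, and the response to EC80 dopamine was then recorded.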
* hit, by the source's call; ? = inconclusive; · = not tested or not shown; ! = a repeat was not active.

SMILES	Chronic BCR inh	D1 potentiator	D1 agonist	D3 ag	D3 antag	D1 antag
O=C(C(=O)N1CCC(Cc2ccccc2)CC1)c1ccccc1Br	·	·	·	1.1	14.1	·
Nc1ccc(-c2c3ccc(=O)cc-3oc3cc(O)ccc23)c(C(=O)O)c1	1.4%	1.1	355.4*	-27.8	?	-0.2
O=S(=O)(NCc1nc2cccnc2n1Cc1ccc(F)cc1)c1ccc2c(c1)CCCC2	·	2.2	3.6	7.7	·	19.9
CCOC(=O)N1CCN(Cc2nc3cc(NC(=O)c4ccc([N+](=O)[O-])cc4)ccc3n2C(C)C)CC1	·	-1.4	0.1	-0.9	·	-10.0
CCCCc1cc(=O)oc2cc(C)cc(O)c12	?	-8.6	18.1	0.8	9.3	-34.7*
Cc1cccnc1C1=NOC(Cc2ccccc2)C(=O)N1C (stereo not given)	·	·	·	5.8	12.7	·
CCCCOc1cccc(C(=O)Nc2ccc3oc(-c4cccnc4)nc3c2)c1	·	-1.4	-1.3	2.2	·	-6.6
CN(CC(=O)NCc1ccc(Cl)cc1)S(=O)(=O)c1ccc2c(c1)c(=O)n(C)c(=O)n2C	·	4.3	-0.3	5.1	·	-43.8*
CC1CCN(CCOCCSc2ccc(Cl)cc2)CC1	7.8%	-1.9	21.0	-4.4	-109.5*	-44.4*
Cc1[nH]nc2c1C(c1ccc(-c3ccc(Cl)cc3)o1)C(C#N)=C(N)O2 (stereo not given)	?	-4.3	2.7	-3.5	-2.1	-3.3
CCO[C@H]1OC(C(=O)N2CCCCCCC2)=C[C@@H](c2ccccc2)[C@@H]1CCCO	3.8%	-2.7	-4.1	7.5	6.0	5.4
CC(=Nc1ccccc1O)c1sc2ccccc2c1O	?	-4.5	48.5*	4.6	-12.8	-25.0
COc1cc(/C=N\NC(=O)CNC(=O)C(c2ccccc2)c2ccccc2)ccc1O	-18.0%	0.9	12.0	-1.0	-11.7	25.8
COC(=O)c1ccc(CN2CCCCC2)cc1	-0.3%	-2.5	1.5	-24.2	-55.7*	-14.0
Nc1c2c(nc3ccn(-c4ccccc4)c(=O)c13)CCCCC2	3.3%	-10.4	0.3	-9.4	-25.9	-35.4*
Cc1ccc(-n2c(=O)c3oc4ccccc4c3n(CC(=O)Nc3ccccc3)c2=O)cc1C	·	-4.1	3.9	-16.0	·	3.7
COc1ccc(OC)c(NS(=O)(=O)c2ccc(Br)s2)c1	6.5%	-2.2	3.1	-7.0	·	9.6
O=C(NNC(=O)C1CCN(Cc2ccccc2)CC1)c1cccc(Cl)c1	?	-11.2	5.8	-3.9	0.0	-62.2*
O=C(O)CNCC1COc2ccccc2O1 (stereo not given)	3.2%	-1.8	-0.2	-0.3	16.0	-8.4
COc1ccc(/C=C2\Cc3ccccc3C2=O)cc1OC	4.2%	-8.0	0.4	0.8	5.9	-4.4
COc1ccc(OCC(=O)NCC(c2ccc(OC)cc2)N2CCCCC2)cc1 (stereo not given)	-8.5%	1.5	-0.2	-17.1	-61.7*	-4.7
Cc1ccc(CNC(=O)CCS(=O)(=O)c2ccc3c(c2)NC(=O)CO3)cc1	-0.6%	-7.5	-0.5	2.2	-4.5	8.9
Cc1cccc(N2C(=O)CSC23C(=O)N(CC(=O)NCc2ccccc2Cl)c2ccccc23)c1 (stereo not given)	·	1.9	7.3	-15.9	·	5.3
CN(CC(=O)Nc1ccc(F)cc1)C(=O)c1ccc(-c2ccc(F)cc2)o1	·	·	·	-10.5	-12.9	·
Oc1cccc(/C=N/N2CCN(c3ccccn3)CC2)c1	?	-1.2	2.3	8.0	-12.6	-5.6
COc1ccc(S(=O)(=O)c2c(Nc3ccccc3F)sc(C(=O)c3cccc(OC)c3)c2N)cc1	·	-1.2	80.0*	-17.9	·	-0.1
Cc1ccc(N2CCN(S(=O)(=O)N3CCOCC3)CC2)cc1C	-17.3%	2.5	0.9	-5.6	-15.9	-31.3*
COc1ccc(C2CNC(=O)C2)cc1OC1CCCC1 (stereo not given)	?	1.9	1.5	8.2	-7.9	-41.6*!
O=c1cc(-c2ccccc2)[nH]n1-c1nc2ccccc2s1	7.9%	-8.4	-0.2	1.0	2.4	-35.9*
Cc1cc(-c2ccc(S(=O)(=O)Nc3ccccc3C)cc2)on1	·	-2.3	9.8	2.5	·	-17.7
